# Reference: the OligoGym collection
# Molecular target: KRTAP13-2
# Assay: pooled miR-30 sensor sort-seq; sequence = guide strand
# Conditions: shRNA
row,Sequence,sensor-assay potency score (higher = more potent)
1,TAGGCTGGTCTGTAACAAGGAG,-0.634
2,TAGGACGTCTGGCAGCTGGTGG,-1.01
3,TAACCCAGGGATCTGACACCAC,-0.823
4,TAGCGCAGGTAGTCACCACAGG,-0.777
5,TCCACATAGGACGTCTGGCAGC,-2.1
6,TAAGTCGTCTTGCAAGGACTGC,-0.646
7,AGGTAGTCACCACAGGAGCGGG,-1.51
8,TAGAGACCCAGAGTAAGTCGTC,0.623

# Molecular target: KRTAP4-5
# Assay: as above
# Conditions: shRNA
row,Sequence,sensor-assay potency score (higher = more potent)
1,TTATATGAGATCATCACAGTTA,0.439
2,TGGAGATGCAGCAGCTAGGGTG,-1.53
3,TAGGGTGGCAGCAGGTGGGCTG,-0.712
4,ATGAATGTGATTGTCTGTCATT,-1.58
5,TGGTAGCACACAGACTGGCAGC,-1.41
6,TGGTCTGGCAGCAGCAGGGGCG,-1.72
7,TTAATGAATGTGATTGTCTGTC,0.0544
8,TAACATATTTTAATGAATGTGA,-0.0651
9,TTTAATGAATGTGATTGTCTGT,0.174
10,TGCTCAGAGCTGACAGAGCCAC,-1.57
11,ATTCACAGCAATAGGGGCGGCA,-0.786
12,TGGATTCACAGCAATAGGGGCG,-0.512

# Molecular target: KRTAP4-7
# Assay: as above
# Conditions: shRNA
row,Sequence,sensor-assay potency score (higher = more potent)
1,CAGCTGGACACACAACAGCTGG,-1.96
2,TGGTCAGAGCACACGGAGCCAC,-1.43
3,TATTGAATGACATCAACCCCAC,-0.0813
4,CTGGACACACAACAGCTGGGGC,-1.77
5,TCTGACAGCAGCTGGGGCGGCA,-1.19
6,TGACAGAGGACTTGGCCGCAGC,-1.09
7,TGGTCTGACAGCAGCTGGGGCG,-1.46
8,TAGCAGGTGGTCCTGCAACAGG,-1.7
9,TTGCAGCAGCTGGACATACAGC,-1.51
10,AGCTGGACACACAACAGCTGGG,-1.49
11,TGGAGATGCAGCACCTAGGGTG,-0.36
12,TCAGTGACAAAACTGGTCCTGC,0.367
13,TAGGGTGGCAGCAGGTCGTCTC,-0.549
14,CAGCAGGTCGTCTCACAGCAGC,-2.76
15,CAGGTGGTCTGACAGCAGCTGG,-2.02

# Molecular target: KRTAP5-8
# Assay: as above
# Conditions: shRNA
row,Sequence,sensor-assay potency score (higher = more potent)
1,TTACAACAGCTGGACTGGGAAC,-1.86
2,TGAGGAGCAACAGCAGGGCTTA,-1.48
3,AGCCTGAGGAGCAACAGCAGGG,-1.24
4,ACAGGAGCCACAGTCCCCCTTG,-0.958
5,TGCAGGGCTTACAACAGCTGGA,-1.15
